These results are taken from PubChem BioAssay AID652115 (Broad Institute, 2013).

The campaign covered roughly 330,000 compounds. About 3,800 (1.2%) were called active. This is one part of a sample in which actives are shown more often than they occur. Rule as the data show it: active = inhibition above about 15%; inconclusive = no clear call, values can overlap the other calls; inactive = below that.

Sequence of NAD-dependent protein deacylase sirtuin-5, mitochondrial (Homo sapiens) (Q9NXA8 whole entry, looked up): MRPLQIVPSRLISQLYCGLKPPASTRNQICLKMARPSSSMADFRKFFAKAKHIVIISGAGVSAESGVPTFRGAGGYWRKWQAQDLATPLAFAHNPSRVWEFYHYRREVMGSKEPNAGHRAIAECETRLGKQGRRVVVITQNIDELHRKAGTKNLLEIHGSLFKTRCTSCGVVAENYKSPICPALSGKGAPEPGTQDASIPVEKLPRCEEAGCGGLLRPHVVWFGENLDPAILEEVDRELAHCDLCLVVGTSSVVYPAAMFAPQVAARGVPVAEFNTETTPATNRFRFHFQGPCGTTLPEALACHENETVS

This assay concerns the target NAD-dependent protein deacylase sirtuin-5, mitochondrial (Homo sapiens) (UniProt Q9NXA8). Put plainly: SIRT5 desuccinylase inhibitors, primary screen, biochemical, fluorescence imaging, single point, set 5 (AID 652115). The conditions noted are these: Purified SirT5, succinyl-peptide AMC, trypsin-coupled fluorescence; at 15 µM; hits give high values.
One may read the inhibition as the drop in the measured response relative to a control, in per cent. Regarding `C/C=C/c1cnc2c(c1)C(=O)N([C@@H](C)CO)C[C@@H](C)[C@@H](CN(C)C(=O)c1cnccn1)O2`, the inhibition is -1.71% (inactive). For the compound `C[C@H](CO)N1C[C@H](C)[C@@H](CN(C)C(=O)Nc2ccnc(N3CCOCC3)c2)OCc2ccccc2-c2c(n(C)c3ccccc23)C1=O`, the inhibition was -5.68% (inactive). In the case of `CCN(CC(=O)NC1CCS(=O)(=O)C1)S(=O)(=O)c1ccccc1` (stereo not given), the inhibition was 20.8% (active). Take `C[C@H]1CCCCO[C@@H](CN(C)Cc2ccccc2)[C@@H](C)CN([C@@H](C)CO)C(=O)c2cc(NC(=O)Cc3ccccc3)ccc2O1`: the inhibition was 2.55% (inactive).

Take `COCC(=O)N(C)C[C@@H]1Oc2cc(C#Cc3cccnc3)ccc2S(=O)(=O)N([C@H](C)CO)C[C@H]1C`: the inhibition was -3.01% (inactive).

Consider `C[C@H](CO)N1C[C@H](C)[C@H](CN(C)Cc2cncnc2)Oc2cc(-c3ccccc3F)ccc2S1(=O)=O`, for which the inhibition is -2.9% (inactive). As for `Cc1ccc(S(=O)(=O)Nc2ccc3c(c2)C(=O)N([C@H](C)CO)C[C@@H](C)[C@H](CN(C)S(=O)(=O)c2ccc(C)cc2)OCCCC[C@@H](C)O3)cc1`, the inhibition is 15.5% (active).

Turning to `CCNC(=O)C[C@@H]1CC[C@H]2[C@@H](COC[C@@H](O)CN2C(=O)c2cc(Cl)cc(Cl)c2)O1`, the inhibition was -2.11% (inactive).

In the case of `Cc1cc(C=O)c(C)n1-c1ccc(NC2CCCCC2)c([N+](=O)[O-])c1`, the inhibition is 2.63% (inactive).

Take `Cc1ccc(NC2=C(Cl)C(=O)OC2OC(=O)c2ccccc2C)cc1` (stereo not given): the inhibition was 17.3% (active). `COc1ccc(S(=O)(=O)N(C)C[C@H]2OCCCC[C@H](C)Oc3ccc(NS(=O)(=O)c4ccc(F)cc4)cc3C(=O)N([C@@H](C)CO)C[C@@H]2C)cc1`: the inhibition is 20.4% (active). For `CCCNC(=O)N1[C@H](CO)[C@@H]2c3ccccc3N(C(=O)C3CC3)C[C@@H]21`, the inhibition is 1.05% (inactive). Take `CC=Cc1ccc2n(c1=O)C[C@H]1[C@H](CO)[C@@H](C(=O)N3CCCCC3)N(Cc3ccccn3)[C@@H]21` (mixture of isomers): the inhibition is 3.91% (inactive). Take `O=C(O)C[C@@H]1C[C@@H]2c3cc(NC(=O)Nc4ccccc4)ccc3O[C@@H]2[C@H](CO)O1`: the inhibition is -3.63% (inactive). As for `COC(OC)c1ccnc(SCc2ccccc2Cl)n1`, the inhibition is 65.6% (active). Under `Cc1ccc(S(=O)(=O)N[C@@H]2CC[C@H](CCn3cc(-c4cccc(F)c4)nn3)O[C@@H]2CO)cc1` stands -2.4% (inactive). In the case of `CN(C)CC(=O)N[C@H]1CC[C@H](CCNC(=O)Nc2ccc(F)cc2)O[C@H]1CO`, the inhibition is -1.16% (inactive). For `CN(c1ccccc1)S(=O)(=O)c1ccc(C(=O)NCCc2ccccc2)cc1`, the inhibition was -1.73% (inactive). As to `Cc1ccc(S(=O)(=O)N2C[C@@H]3CCCC[C@@H]3[C@@H](C)[C@H]2c2cn(Cc3ccccc3)c3ccc(F)cc23)cc1`, the inhibition is 26.5% (active). As to `C[C@@H](NC(=O)C[C@H]1C[C@H]2c3cc(NC(=O)C4CCOCC4)ccc3O[C@H]2[C@@H](CO)O1)c1ccccc1`, the inhibition was -0.41% (inactive). For `CN(C)[C@@H]1C(=O)C(C(N)=O)=C(O)[C@@]2(O)C(=O)C3=C(O)c4c(O)ccc(Cl)c4[C@@H](O)[C@H]3C[C@@H]12`, the inhibition is 6.39% (inactive). The figure for `C[C@H](CO)N1C[C@H](C)[C@@H](CN(C)C)Oc2c(NC(=O)Nc3ccc(F)cc3)cccc2C1=O` is -3.52% (inactive); for `O=C(CN1CCOCC1)N[C@@H]1CC[C@@H](CCNC(=O)C2CCCCC2)O[C@@H]1CO` it is 7.91% (inactive); for `C[C@H]1CN([C@@H](C)CO)C(=O)c2cc(C#CC3CCCC3)cnc2O[C@@H]1CN(C)C(=O)Cc1ccccn1` it is 0.934% (inactive). On to `Cc1scc(C(=O)NNC(=S)NCC(C)C)c1C`, for which the inhibition is -4.94% (inactive). For the compound `O=C(NC(c1ccc(Cl)cc1)c1cnccn1)C1CCN(Cc2ccc(Cl)cc2)CC1` (stereo not given), the inhibition was 18.2% (active). With `COc1ccc(S(=O)(=O)Nc2ccc3c(c2)C(=O)N([C@@H](C)CO)C[C@H](C)[C@H](CN(C)Cc2ccc(C(F)(F)F)cc2)OCCCC[C@@H](C)O3)cc1`, the inhibition is 9.2% (inactive). As to `Cc1ccccc1NC(=O)CSC(=O)c1ccccc1`, the inhibition is -2.14% (inactive).

As for `CN(C)CC(=O)N1[C@@H](C#N)[C@@H](c2ccccc2-c2ccccc2F)[C@@H]1CO`, the inhibition was -0.215% (inactive). `C[C@@H]1CN([C@@H](C)CO)C(=O)c2cc(NC(=O)Nc3ccc(C(F)(F)F)cc3)ccc2O[C@@H](C)CCCCO[C@@H]1CN(C)C(=O)Nc1cccc2ccccc12`: the inhibition was -1.14% (inactive).

In the case of `Cc1noc(C)c1S(=O)(=O)Nc1ccc2c(c1)C(=O)N([C@H](C)CO)C[C@H](C)[C@H](CN(C)C(=O)NC1CCCCC1)OCCCC[C@H](C)O2`, the inhibition was 0.076% (inactive). As to `CO[C@@H]1CN(C)C(=O)c2cc(NC(=O)c3ccno3)ccc2OC[C@@H](C)N(S(C)(=O)=O)C[C@@H]1C`, the inhibition is 0.416% (inactive). For the compound `Cc1ccc(C(=O)OCC(=O)N2CCCCCC2)cc1S(=O)(=O)N1CCOCC1`, the inhibition was 1.4% (inactive).

As for `O=C(C[C@@H]1C[C@H]2c3cc(NS(=O)(=O)c4ccc(F)cc4)ccc3O[C@H]2[C@H](CO)O1)NCCc1ccccc1`, the inhibition was 1.01% (inactive). `C[C@H]1CCCCO[C@@H](CN(C)Cc2ccc3c(c2)OCO3)[C@@H](C)CN([C@@H](C)CO)C(=O)c2cc(NC(=O)Nc3ccc(F)cc3)ccc2O1`: the inhibition was 1.57% (inactive). `CC(Sc1nnc(CNC(=O)c2ccccc2F)n1C)C(=O)Nc1nccs1` (stereo not given): the inhibition is -2.13% (inactive). Take `Cn1nnnc1SCC(=O)NNC(=O)c1ccc(Br)cc1`: the inhibition was 20.1% (active). Regarding `COc1ccc(S(=O)(=O)NCCc2c[nH]c3ccccc23)cc1OC`, the inhibition is 21.4% (active). On to `C[C@@H]1CCCCO[C@@H](CN(C)C(=O)Nc2ccc(C(F)(F)F)cc2)[C@H](C)CN([C@@H](C)CO)C(=O)c2cc(N(C)C)ccc2O1`, for which the inhibition is 2.03% (inactive). Turning to `COc1ccccc1NC(=O)N[C@H]1C=C[C@H](CC(=O)N[C@@H](C)c2ccccc2)O[C@H]1CO`, the inhibition was -1.94% (inactive).

Consider `COc1ccccc1NC(=O)N1CCCCN2[C@H](CO)[C@H](c3ccc(C#CC4CC4)cc3)[C@@H]2C1`, for which the inhibition was 0.625% (inactive). Under `O=C(C[C@H]1C[C@@H]2c3cc(NC(=O)C4CCC4)ccc3O[C@@H]2[C@H](CO)O1)NCCN1CCCCC1` stands -1.29% (inactive); under `CCC(=O)Nc1ccc2c(c1)C(=O)N(C)C[C@@H](OC)[C@H](C)CN(Cc1ccccc1C(=O)O)[C@@H](C)CO2`, 2.25% (inactive). On to `CO[C@@H]1CN(C)C(=O)c2ccc(NS(=O)(=O)c3ccc(Cl)cc3)cc2OC[C@@H](C)N(C)C[C@H]1C`, for which the inhibition is -8.92% (inactive). With `CN1C(=O)c2cc(NC(=O)c3cccc(F)c3)ccc2OC[C@H]2O[C@@H](CC(=O)NCc3ccccc3Cl)CC[C@@H]21`, the inhibition was 6.51% (inactive). With `C/C=C/c1ccc([C@H]2[C@@H](CO)N(C(=O)C3CC3)[C@@H]2CNC(=O)NC(C)C)cc1`, the inhibition was -3.13% (inactive). Regarding `COc1ccccc1C(=O)NCc1nnc(SC(C)C(=O)Nc2nccs2)n1C` (stereo not given), the inhibition was -2% (inactive).

On to `CC(C)NC(=O)Nc1ccc2c(c1)C(=O)N([C@H](C)CO)C[C@H](C)[C@@H](CN(C)C)OCCCC[C@H](C)O2`, for which the inhibition was 0.043% (inactive). Turning to `COc1ccc2c3c(n(C)c2c1)[C@@H](CO)N(Cc1ccncc1)CC31CN(C(=O)C2CCC2)C1`, the inhibition is 2.18% (inactive). As for `C[C@@H]1CN([C@@H](C)CO)C(=O)c2c(c3ccccc3n2C)-c2ccccc2CO[C@@H]1CN(C)S(=O)(=O)c1ccc(F)cc1`, the inhibition was 3.02% (inactive). For the compound `Nc1[nH]c(C(=O)c2ccccc2)c(-c2ccc(Cl)cc2Cl)c1C(=O)c1ccccc1`, the inhibition was 1.08% (inactive).

For `CCCNC(=O)Nc1ccc2c(c1)OC[C@H](C)N(C(=O)C1CCC1)C[C@H](C)[C@@H](OC)CN(C)C2=O`, the inhibition was -2.08% (inactive). The figure for `CCOC(=O)Cc1ncccc1C(=O)Nc1ccc(OC)cc1` is 15.7% (active); for `COCC(=O)N1C[C@@H](C)[C@H](OC)CN(C)C(=O)c2cc(NC(=O)c3cc(C)on3)ccc2OC[C@@H]1C` it is -4.63% (inactive); for `C[C@@H]1CN([C@@H](C)CO)S(=O)(=O)c2ccc(/C=C/c3ccccc3)cc2O[C@H]1CN(C)Cc1cccnc1` it is 5.97% (inactive). For the compound `C[C@@H]1CCCCO[C@H](CN(C)Cc2ccc(C(F)(F)F)cc2)[C@H](C)CN([C@H](C)CO)C(=O)c2cc(NC(=O)Nc3ccc(F)cc3)ccc2O1`, the inhibition was 5.62% (inactive). Consider `C[C@@H]1CN([C@@H](C)CO)S(=O)(=O)c2ccc(C#CCC3CCCC3)cc2O[C@H]1CN(C)C(=O)CC1CC1`, for which the inhibition was 9.11% (inactive).

Regarding `O=C(C[C@H]1C=C[C@H](NC(=O)Nc2ccccc2F)[C@@H](CO)O1)NCc1ccc(Cl)cc1`, the inhibition was -6.94% (inactive). The figure for `Cc1ccc(F)cc1S(=O)(=O)N[C@@H]1CCN(Cc2ccc(-c3ccccc3)cc2)C1` is 4.54% (inactive). With `C=CC1=C(C(=O)O)N2C(=O)[C@@H](NC(=O)/C(=N/OCC(=O)O)c3csc(N)n3)[C@H]2SC1`, the inhibition was 30.9% (active).

For `OC[C@@H]1CN(Cc2cccs2)C[C@H](n2cnc3c(NC4CCCC4)ncnc32)O1`, the inhibition was 5.79% (inactive). Take `COCC(=O)Nc1ccc2c(c1)C(=O)N(C)C[C@@H](OC)[C@H](C)CN(C(=O)c1ccccn1)[C@@H](C)CO2`: the inhibition was 0.122% (inactive).

In the case of `O=C(Nc1cc(Cl)cc(Cl)c1)N[C@@H]1CC[C@H](CCNS(=O)(=O)c2cccc(F)c2)O[C@H]1CO`, the inhibition was 2.03% (inactive).

As for `CCCNC(=O)C[C@H]1C[C@H]2c3cc(NC(=O)COC)ccc3O[C@H]2[C@H](CO)O1`, the inhibition is -2.28% (inactive). Under `CCC(=O)N(C)C[C@H]1Oc2cc(C#CCC(C)C)ccc2S(=O)(=O)N([C@H](C)CO)C[C@H]1C` stands 0.389% (inactive); under `Cc1c(C(=O)NCC2CCCO2)sc2nc(-c3ccccc3)cn12` (stereo not given), -9.93% (inactive); under `COCOCCn1cc(CN2CCS(=O)(=O)N(Cc3ccc(-c4ccc(OC)cc4)cc3)C(CC(C)C)C2=O)nn1` (stereo not given), 18.3% (active).

Take `COc1ccc(NC(=O)N[C@H]2CC[C@H](CCn3cc(-c4ccccc4F)nn3)O[C@H]2CO)cc1`: the inhibition was -0.072% (inactive). Consider `CCCNC(=O)Nc1ccc2c(c1)C(=O)N(C)C[C@H](OC)[C@H](C)CN(Cc1cccnc1)[C@@H](C)CO2`, for which the inhibition was 0.086% (inactive).

Regarding `COCC(=O)N(C)C[C@H]1Oc2cc(C#CC(C)C)ccc2S(=O)(=O)N([C@H](C)CO)C[C@@H]1C`, the inhibition was 3.27% (inactive). The figure for `C[C@@H]1CN([C@@H](C)CO)C(=O)c2cc(NC(=O)Nc3cccc4ccccc34)ccc2O[C@@H](C)CCCCO[C@@H]1CN(C)S(=O)(=O)c1ccc(Cl)cc1` is 18.7% (active); for `Cn1cnc(S(=O)(=O)N2C[C@H](O)COC[C@@H]3O[C@H](CC(=O)NC4Cc5ccccc5C4)CC[C@H]32)c1` it is 1.91% (inactive). Regarding `O=C(Nc1nnc(C2CC2)s1)c1ccccn1`, the inhibition is 23.4% (active). On to `C[C@H](CO)N1C[C@H](C)[C@@H](CN(C)S(=O)(=O)c2ccc(F)cc2)OCCCC[C@H](C)Oc2ccc(NC(=O)CCCN(C)C)cc2C1=O`, for which the inhibition was -2.49% (inactive). Regarding `COc1cccc(C(=O)Nc2ccc3c(c2)C(=O)N(C)[C@@H]2CC[C@H](CC(=O)NCCCN4CCOCC4)O[C@H]2CO3)c1`, the inhibition is 1.19% (inactive).
